50 compounds from ChEMBL document CHEMBL3988442, “University of Dundee, Small-Polar-MMV Screening Library” (2021) can be followed below.

Structures are written as SMILES.

Experiment [1] has as its target T1, Aspartate--tRNA(Asp/Asn) ligase (Mycobacterium tuberculosis (strain ATCC 25618 / H37Rv)) (UniProt P9WFW3). Also: in the data most compounds retested in dose-response had high values.
T1 sequence (whole entry): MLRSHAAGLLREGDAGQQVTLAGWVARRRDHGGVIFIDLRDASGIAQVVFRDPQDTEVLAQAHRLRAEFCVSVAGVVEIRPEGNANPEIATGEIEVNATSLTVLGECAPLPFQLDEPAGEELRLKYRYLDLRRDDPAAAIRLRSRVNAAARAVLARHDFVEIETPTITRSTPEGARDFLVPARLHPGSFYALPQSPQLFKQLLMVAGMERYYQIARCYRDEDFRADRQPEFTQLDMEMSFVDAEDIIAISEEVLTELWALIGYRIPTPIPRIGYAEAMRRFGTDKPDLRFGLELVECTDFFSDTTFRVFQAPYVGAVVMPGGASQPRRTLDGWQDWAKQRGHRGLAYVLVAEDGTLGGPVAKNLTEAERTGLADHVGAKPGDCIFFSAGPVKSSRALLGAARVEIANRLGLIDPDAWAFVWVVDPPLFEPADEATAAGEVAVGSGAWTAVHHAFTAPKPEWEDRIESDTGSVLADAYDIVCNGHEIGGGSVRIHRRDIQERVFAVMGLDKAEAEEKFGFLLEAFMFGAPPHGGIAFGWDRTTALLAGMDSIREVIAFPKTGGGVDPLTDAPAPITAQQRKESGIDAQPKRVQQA
The experiment is described as follows: Assay for Asp RNA synthetase-1 from Mycobacterium tuberculosis. The format is functional. The arrangement: scale not given: direction of the effect not stated beside the values. The settings on record: 30 µM.

Experiment [2] concerns the target Shiga toxin 2 (Escherichia coli O157:H7) (UniProt P09385+P09386). The experiment is described as follows: E. coli 0.157:H7 Shiga Toxin SOP - stx2 screening assay. The format is functional. The settings on record: 30 µM. Set-up: scale not given: direction of the effect not stated beside the values.

As for `Cc1nn(C)c2c(NCCCn3cccn3)ncnc12`, the Percent Effect in experiment [1] is -6.88%; in experiment [2], -37.5%.

With `Cc1ncc2c(n1)CCCC2NC(=O)c1ccncc1` (stereo not given), the Percent Effect is 2.71% in experiment [1] and -63.8% in experiment [2].

As to `Cc1noc(C)c1C(=O)NCC(C)N(C)C` (stereo not given), the Percent Effect came to 1.84% in experiment [1] and 30.6% in experiment [2].

In the case of `Cc1cccc(CN2C[C@@H]3COC[C@]3(CNC(=O)c3ccsc3)C2)n1`, the Percent Effect was -2.88% in experiment [1] and -15.8% in experiment [2].

In the case of `O=C(NCCCN1CCOCC1)c1cc(-c2ccc3c(c2)CCO3)n[nH]1`, the Percent Effect was -2.27% in experiment [1] and -67.7% in experiment [2].

Turning to `CC(C(=O)N1CCCN(c2ccc(C#N)cc2)CC1)n1ccnc1` (stereo not given), the Percent Effect in experiment [1] is -2.92%; in experiment [2], 4.39%.

Turning to `O=C(NCCN1CCNCC1)c1nc2ccccc2c(=O)[nH]1`, the Percent Effect in experiment [1] is 2.9%; in experiment [2], -55.8%.

As to `O=C(c1cc(Cl)c2c(c1)OCO2)N1CCN(c2nccs2)CC1`, the Percent Effect is -0.23% in experiment [1] and -4.3% in experiment [2].

Regarding `CC(=O)N1CCCCC1c1cc(CO)[nH]n1` (stereo not given), the Percent Effect is -3.86% in experiment [1] and 7.89% in experiment [2].

For `O=C(c1n[nH]c(=O)c2ccccc12)N1CCCCC1c1ccn[nH]1` (stereo not given), the figures for the Percent Effect in experiment [1] and in experiment [2] were -1.09% and 17.2%, respectively.

As for `CCc1nccn1C1CCCN(C(=O)c2cnc3ccccc3n2)C1` (stereo not given), the Percent Effect in experiment [1] came out at 1.02%; in experiment [2] it was 11.4%.

Turning to `CC(C)c1nc2n(n1)CC(NCc1ccncc1)CC2` (stereo not given), the Percent Effect in experiment [1] is -2.1%; in experiment [2], -1.1%.

`CNc1cncc(C2CCCN(S(C)(=O)=O)C2)n1` (stereo not given): the Percent Effect was 5.76% in experiment [1] and 2.62% in experiment [2].

Regarding `CN(CC(=O)N1CCN(c2ccccc2F)CC1)c1cnccn1`, the figures for the Percent Effect in experiment [1] and in experiment [2] were 0.903% and 8.69%, respectively.

`CC(OCC1CC1)C(=O)N1CCCN(Cc2nccn2C)CC1` (stereo not given): the values for the Percent Effect in experiment [1] and in experiment [2] were 7.9% and -20.4%, respectively.

As to `O=C(Cn1c(=O)n(Cc2ccco2)c2ncccc21)Nc1ccccn1`, the Percent Effect in experiment [1] worked out at 8.2%; in experiment [2], 3.73%.

In the case of `CC(C)n1ccnc1CN1CCCN(C(=O)c2cccnc2O)CC1`, the Percent Effect in experiment [1] is -2.15%; in experiment [2], -43.9%.

For the compound `O=C(NCCn1ccnc1)c1ccn(-c2cccc(F)c2)n1`, the Percent Effect in experiment [1] stood at 5.59%; in experiment [2], 0.0864%.

Consider `c1csc(CN2CCn3c(Cn4cncn4)cnc3C2)n1`, for which the Percent Effect in experiment [1] is -1.25%; in experiment [2] it was -17.5%.

On to `CC(C)(C)c1cc(CN2CC[C@@H](NC(=O)c3cccnc3)[C@H](O)C2)n[nH]1`, for which the Percent Effect in experiment [1] is -4.62%; in experiment [2], 14.9%.

As for `CCc1c(C(=O)N2CCN(c3ncccn3)CC2)cnn1C(C)(C)C`, the Percent Effect is 3.62% in experiment [1] and 30.7% in experiment [2].

With `O=C1OC2(CCN(C3CCCOC3)CC2)CN1CCc1ccccc1` (stereo not given), the Percent Effect was 1.52% in experiment [1] and -27.2% in experiment [2].

As for `CC(C)c1nnc2n1CCN(C(=O)CN1Cc3ccccc3C1=O)C2`, the Percent Effect is -0.233% in experiment [1] and -25.5% in experiment [2].

`CS(=O)(=O)CCNC(=O)C1(c2cccc(Cl)c2)CCCCC1`: the Percent Effect in experiment [1] is 1.2%; in experiment [2], -20.3%.

As to `CC(=O)c1cccc(OCCCC(=O)N(C)CCc2ccncc2)c1`, the Percent Effect in experiment [1] was -0.591%; in experiment [2] it was -45.6%.

Consider `COc1ccc(C(=O)NCCc2nnc3ccccn23)c(OC)c1`, for which the Percent Effect in experiment [1] was 3.2%; in experiment [2] it was -5.45%.

In the case of `O=C1CC(c2ccccc2F)c2c(n3ccsc3nc2=O)N1` (stereo not given), the Percent Effect in experiment [1] is 1.48%; in experiment [2] it was -23%.

Regarding `CCN(C)c1ncnc2c1CCN(Cc1ccoc1)CC2`, the Percent Effect in experiment [1] is 5.11%; in experiment [2], -28.5%.

Take `CC(=O)N(C)CC(=O)Nc1cccc(N2CCN(CC3CC3)CC2)c1`: the Percent Effect in experiment [1] was 7.12%; in experiment [2] it was -14.8%.

Consider `CN1CCOC(CNC(=O)CCCOc2ccccc2F)C1` (stereo not given), for which the Percent Effect in experiment [1] is -5.14%; in experiment [2] it was -33.1%.

For `O=C(CCc1cc2n(n1)CCN(Cc1ncc[nH]1)C2)N1CCCC1`, the Percent Effect was -0.827% in experiment [1] and -2% in experiment [2].

Consider `COC(=O)COc1cccc(NS(=O)(=O)c2cc(C(=O)O)cs2)c1`, for which the Percent Effect in experiment [1] is -3.15%; in experiment [2], -53.3%.

As for `CC(C)Oc1ccccc1CNC(=O)N1CCC(n2cncn2)CC1`, the Percent Effect was -5.72% in experiment [1] and -31.1% in experiment [2].

`Cc1nn(CC(=O)N2CCN(c3ccccc3F)CC2)c(C)c1Cl`: the Percent Effect was 8.8% in experiment [1] and -39.1% in experiment [2].

Turning to `CC(Cn1ccnc1)NC(=O)NCCc1ccccn1` (stereo not given), the Percent Effect in experiment [1] is -8.15%; in experiment [2], -8.89%.

As to `COCCOc1ccc(NC(=O)C2CCC2)cn1`, the Percent Effect is -1.46% in experiment [1] and -10.4% in experiment [2].

Turning to `O=C1CCC2(CCCN(c3ncc(F)cn3)CC2)N1CC1CC1` (stereo not given), the Percent Effect in experiment [1] was -1.91%; in experiment [2], -3.81%.

As for `Cc1nn(C)cc1CCC(=O)N1CCCC(n2cncn2)C1` (stereo not given), the Percent Effect in experiment [1] is -2.1%; in experiment [2] it was 12.3%.

As for `CN(C(=O)c1cccc2[nH]ncc12)C1CCN(c2ccccn2)CC1`, the Percent Effect in experiment [1] came out at 4.76%; in experiment [2] it was 24.8%.

Consider `CN(Cc1noc(C2CC2)n1)C1CCN(Cc2nnc(C3CC3)o2)C1` (stereo not given), for which the figures for the Percent Effect in experiment [1] and in experiment [2] were 4.05% and -15.5%, respectively.

As for `CC(C)(CNC(=O)OC(C)(C)C)NC(=O)C1CC(=O)N(C2CC2)C1` (stereo not given), the values for the Percent Effect in experiment [1] and in experiment [2] were 3.37% and -23.3%, respectively.

`Cc1cccc(CNCc2c(C(C)C)nn(C)c2N2CCOCC2)n1`: the Percent Effect in experiment [1] amounted to 7.04%; in experiment [2], 12.3%.

`COc1ccc(NC(=O)NCC(O)c2ccc(F)cc2F)c(OC)c1` (stereo not given): the results for the Percent Effect in experiment [1] and in experiment [2] were 1.18% and -4.16%, respectively.

Turning to `O=C(c1cnccn1)N1CCCC2(COCCN(CC3CC3)C2)C1` (stereo not given), the results for the Percent Effect in experiment [1] and in experiment [2] were 3.16% and 9.41%, respectively.

Take `CCC1=N[C@@]2(CC[C@@H]3CN(C(=O)NCc4ccccc4)C[C@@H]32)C(=O)N1C`: the Percent Effect was 2.18% in experiment [1] and 3.06% in experiment [2].

Take `Cc1nccn1-c1nccnc1C1CCN(Cc2ccc(F)cc2)CC1`: the Percent Effect in experiment [1] is -0.338%; in experiment [2], -6.1%.

For `CCOCC1CN(S(C)(=O)=O)Cc2cnn(C)c21` (stereo not given), the Percent Effect is -0.204% in experiment [1] and -35.8% in experiment [2].

With `CCN(CCC(F)(F)F)C(=O)Nc1cccc(N2CCOCC2)c1`, the Percent Effect in experiment [1] was 1.08%; in experiment [2], -51.5%.

As for `Cc1ccc(CN2CC(C(=O)Nc3ccccc3)C3(CCOCC3)C2)s1` (stereo not given), the Percent Effect in experiment [1] is 8.04%; in experiment [2], -1.18%.

As for `CC(C)c1nc2n(n1)CC(NCc1ncc(-c3ccccc3)o1)CC2` (stereo not given), the Percent Effect in experiment [1] was -5.88%; in experiment [2], -9.35%.
